Screening data as filed in PubChem.
Sampled rows, rich in hits. Any-hit rate of the full collection: about 28%.
CD11b adhes inh – CD11b/CD18-fibrinogen binding inhibition. P05107+P11215. K562 CD11b/CD18 adhesion to fibrinogen, ATPlite luminescence; Mn2+ added to activate the integrin. inhibition, % at 10 µM. actives 0.54% (n = 93,000). AID 1497;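 active = primary inhibition of 50% or more at 10 µM, then 40% or more on retest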
CYP2C9 inhib – human CYP2C9 inhibition | inhibition, % at 5 µM | actives 20% (n = 96,000) | CYP2C9 Supersomes, luciferin-H conversion, luminescence;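 active = blocking of liver enzyme CYP2C9 beyond about 50% at 5 µM, limit read from the data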
CYP2C19 act – increases human CYP2C19 enzyme activity; activation factor at 5 µM; P33261; AID 1025; 96,000 tested, under 10 active; recombinant CYP2C19, luciferin-H EGE luminescence; active compounds read high; 0 = fully inhibited enzyme, 1 = untreated enzyme;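 active = activation factor of at least 2 at 5 µM in the primary screen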;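 note: 0 = wells with 2.5 mM tranylcypromine and 1 = vehicle-only wells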
Target sequence (P33261 whole entry, looked up): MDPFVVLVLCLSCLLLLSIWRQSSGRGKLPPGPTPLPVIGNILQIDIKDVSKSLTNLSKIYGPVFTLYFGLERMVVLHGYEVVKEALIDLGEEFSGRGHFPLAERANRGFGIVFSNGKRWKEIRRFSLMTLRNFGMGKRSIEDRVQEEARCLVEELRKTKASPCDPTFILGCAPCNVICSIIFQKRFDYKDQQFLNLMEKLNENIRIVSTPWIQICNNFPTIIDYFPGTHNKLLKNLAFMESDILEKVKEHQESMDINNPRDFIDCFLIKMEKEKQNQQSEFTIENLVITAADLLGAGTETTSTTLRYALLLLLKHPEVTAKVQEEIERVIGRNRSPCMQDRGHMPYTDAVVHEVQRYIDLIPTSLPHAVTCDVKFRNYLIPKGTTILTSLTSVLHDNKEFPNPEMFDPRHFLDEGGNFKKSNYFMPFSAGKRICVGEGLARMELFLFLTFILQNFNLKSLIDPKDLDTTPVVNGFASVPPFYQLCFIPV
CYP2C19 inhib – inhibitors of human CYP2C19 | CYP2C19 Supersomes, luciferin-H EGE luminescence, 30 min | inhibition, % at 5 µM | actives 21% (n = 96,000) | AID 778;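 active = CYP2C19 inhibition above a set limit at 5 µM in the primary screen, cut at about 50% in these data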;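 note: plate controls were negative control wells for no effect and 2.5 mM tranylcypromine positive control for full effect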
CD11b adhes enh – enhancers of human CD11b/CD18 binding to fibrinogen | K562 CD11b/CD18 adhesion to fibrinogen, ATPlite luminescence | P05107+P11215 | AID 1499 | actives 0.07% (n = 93,000) | activation, % at 10 µM;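 active = 10 µM primary screen giving 50% or more activity, confirmed by 40% or more on retest at that dose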
CYP2C9 act – increases human cytochrome P450 2C9 activity; recombinant CYP2C9, luciferin-H conversion, luminescence; active compounds read high; factor 1 = untreated enzyme, 0 = blocked; actives 1.4% (n = 96,000); activation factor at 5 µM;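 active = activation factor of 2 or more for CYP2C9 at a 5 µM dose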;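 note: 0 = sulfaphenazole-blocked wells and 1 = vehicle-only wells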
Numbers without * were called inactive; / = not tested or not shown.

SMILES	CD11b adhes inh	CYP2C9 inhib	CYP2C19 act	CYP2C19 inhib	CD11b adhes enh	CYP2C9 act
O=C(CC1C(=O)OCN1C(=O)OCc1ccccc1)OCC(=O)c1ccccc1 (stereo not drawn)	6.7	24.7	0.7	27.5	-3.8	0.8
CC(C)C(c1nnnn1C1CCCCC1)N1CCN(c2ncccn2)CC1 (stereo not drawn)	-8.9	59.5*	0.7	26.7	-4.2	0.4
COc1cccc(NC(=O)CSc2nnc(-c3cccc(OC(C)C)c3)n2N)c1	2.1	76.5*	0.6	42.0	-3.8	0.2
N#CC1=C(Nc2ccccc2)SC=C(c2ccc(Cl)c(Cl)c2)N=C1N1CCOCC1	/	22.3	1	1.0	/	0.8
Cc1noc2ncnc(Sc3c(Cl)cccc3Cl)c12	-32.9	52.1*	0	97.0*	-3.0	0.5
Cc1nc(C)c(C(=O)NNC(=O)c2ccc(Br)cc2)s1	11.9	/	/	/	-2.1	/
COc1nonc1NC(=O)CSc1nc2ccccc2[nH]1	-0.8	23.1	0.7	27.5	-2.5	0.8
Cc1ccc(CNC(=O)Cn2c([N+](=O)[O-])cnc2C)cc1	-33.6	0.2	1	3.0	-4.4	1
CCOc1cc(C)c(C(C)C)cc1S(=O)(=O)N1CCOCC1	-10.6	15.6	0.5	45.2	1.8	0.8
COC(=O)C(NC(C)=O)(Nc1nc2ccc(C)cc2s1)C(F)(F)F (stereo not drawn)	-51.9	78.3*	0.3	74.8*	-0.7	0.2
N#C/C(=C\c1ccc(Cl)cc1)c1n[nH]c(Cn2cncn2)n1	-6.9	68.3*	0.7	29.9	-1.9	0.3
Cc1noc(NS(=O)(=O)c2ccc(NC(=O)Nc3ccc(Cl)c(Cl)c3)cc2)c1C	10.7	-20.3	1.2	-19.3	8.7	1.2
Cc1cc(Br)ccc1SCC(=O)OCC(=O)Nc1ccccc1C#N	12.4	/	/	/	5.0	/
CCOC(=O)N1CCN(C(=O)C(NC(=O)C2CCC(C)CC2)C(C)C)CC1 (stereo not drawn)	-7.6	34.0	1.1	-5.8	-0.3	0.7
CCOCCOC(=O)c1ccc(-n2cncn2)nc1	0.4	18.2	0.4	61.3*	0.1	0.8
COc1ccc(OC)c(C(C)NC(=O)c2ccco2)c1 (stereo not drawn)	9.4	66.3*	0.2	82.0*	-1.7	0.3
CCc1nnc(NC(=O)CSc2nc3c(cc2C#N)CCC3)s1	-3.1	6.2	1	4.8	-5.6	0.9
CCCCCc1nnc(NC(=O)Cc2cccs2)s1	-6.9	48.7	0.7	31.6	6.8	0.5
CCC(C)(C)NC(=O)CN(C(=O)c1snc(C(N)=O)c1N)c1ccc2c(c1)OCCO2	3.3	63.7*	0.6	38.2	-2.5	0.4
CSc1nc2nccc(-c3ccc(Oc4ccccc4)cc3)n2n1	9.0	56.5*	0.5	50.7*	-4.5	0.4
O=C1CN(C(=O)COC(=O)c2cccc(S(=O)(=O)NCc3ccccc3)c2)c2ccccc2N1	0.9	68.0*	0.6	43.6	-3.0	0.3
CN(C)c1ccc(C2CC(=O)NC3=C2C(=O)CC(C)(C)C3)cc1 (stereo not drawn)	2.1	7.8	0.4	61.4*	-2.4	0.9
O=C(c1ccc(S(=O)(=O)N2CCOCC2)cc1)N1CCc2ccccc2C1	-2.0	-0.8	1	1.0	-3.2	1
CCc1cc2c(=O)nc3n(c2s1)Cc1ccccc1/C3=C(/O)c1cccc([N+](=O)[O-])c1	-0.8	51.6*	1.1	-13.2	-3.1	0.5
CC(C)(C)NS(=O)(=O)c1ccc(CCC(=O)NCc2ccco2)cc1	-20.1	67.1*	0.7	33.6	-1.2	0.3
Cc1noc(C)c1COC(=O)CCc1nc2ccccc2s1	-5.5	48.4	0.4	58.8*	-1.7	0.5
Cc1ccc(NC(=O)CN(c2ccccc2F)S(C)(=O)=O)cc1	-4.8	48.2	0.2	75.5*	2.5	0.5
COc1ccc(N/C=C(/C(C)=O)c2ccccc2)cc1	-16.0	90.3*	0.1	89.0*	-6.6	0.1
NC(=O)C1=NOC(CNc2ncc(C(F)(F)F)cc2Cl)C1 (stereo not drawn)	-16.5	-171.0	0.9	10.0	-2.1	2.7*
C=C(C)Cn1c(N(CCO)Cc2ccccc2)nc2c1c(=O)[nH]c(=O)n2C	4.4	-66.6	1.2	-22.5	-4.0	1.7
